The list is not random: actives were taken first. Their share in the collection is about 3.3%.
NS1 function inh: inhibitors of influenza NS1 protein function. Potency, µM (titrated, usually from 46.1 µM), for the others: top-dose activity, positive = more growth. actives 0.4% (n = 270,000); calls by dose curve; note: actives are rising curves; nearly all actives have a fitted effect of over 50% in size
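Compounds were scored for reversing the slow growth caused by influenza A NS1 in S. cerevisiae, measured by optical density at 600 nm. Assay medium contained 2% galactose at pH 6.0; NS1-free yeast of the same strain were the positive control.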
Tb PYK inh: blocks Trypanosoma brucei pyruvate kinase | TbPYK enzyme, Kinase-Glo Plus ATP luminescence, 45 min | AID 624173 | Q57TT1 | Potency, µM (top dose mostly 76.8 µM), inactives show at the top dose activity, negative = inhibition, most hits filed as inhibitors | actives 0.12% (n = 410,000); note: % is set by controls: 0 for no effect and ±100 for the full control effect; nearly all actives have a fitted effect of over 50% in size
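Luminescent Kinase-Glo Plus end-point after 45 min room-temperature reaction of T. brucei pyruvate kinase started with 130 uM ADP (final). Buffer TEA 50 mM pH 7.2 with KCl, MgCl2, BSA, Tween-20; titration-based qHTS with fitted concentration-effect curves.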
RE007 growth inh: less growth of the S. pombe RE007 Vpr strain; S. pombe RE007 Vpr strain, BacTiter-Glo ATP luminescence, 24 h; Potency, µM (titrated, usually from 92.2 µM), for the others: at the top dose activity change, negative = less growth, usual class: inhibitors; AID 651644; actives 0.21% (n = 360,000); active = well fitted falling curve with a large enough effect; inconclusive = small, poorly fitted or top-dose-only effect; inactive = no such curve, though single readings can be large or run the other way; note: % is set by controls: 0 for no effect and ±100 for the full control effect; nearly all actives have a fitted effect of over 50% in size
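Fission yeast RE007 carrying one integrated HIV-1 vpr copy, seeded at OD 0.01 in PMG+AL medium with 23 nL pinned compound. Grown 24 h at 30 degrees; viability read by BacTiter-Glo luminescence after 5 min.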
LmPK inh: inhibitors of Leishmania mexicana pyruvate kinase. Q27686. purified LmPK, Kinase-Glo ATP luminescence, 1 h. Potency, µM (highest dose often 57.5 µM), for the others: at the top dose activity change, negative = inhibition, usual class: inhibitors. actives 0.37% (n = 290,000); note: % is set by controls: 0 for no effect and ±100 for the full control effect
Target sequence (Q27686 whole entry, looked up): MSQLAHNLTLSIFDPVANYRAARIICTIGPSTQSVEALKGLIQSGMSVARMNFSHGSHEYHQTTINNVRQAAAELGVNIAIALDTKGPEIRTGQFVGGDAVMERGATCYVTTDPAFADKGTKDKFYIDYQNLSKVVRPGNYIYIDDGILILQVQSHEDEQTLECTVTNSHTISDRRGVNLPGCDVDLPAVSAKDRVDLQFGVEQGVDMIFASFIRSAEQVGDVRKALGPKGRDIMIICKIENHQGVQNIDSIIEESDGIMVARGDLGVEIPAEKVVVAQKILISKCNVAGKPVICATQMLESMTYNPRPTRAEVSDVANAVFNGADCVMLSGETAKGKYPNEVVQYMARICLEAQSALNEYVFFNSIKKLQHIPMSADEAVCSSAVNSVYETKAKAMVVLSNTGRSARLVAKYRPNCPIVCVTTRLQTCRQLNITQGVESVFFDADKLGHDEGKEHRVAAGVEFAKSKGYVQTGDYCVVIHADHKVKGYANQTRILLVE
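Screened at intermediate enzyme activity to detect both inhibitors and activators: LmPK at 0.1 nM, with a 0.5 nM enzyme column as activation reference. PEP 0.5 mM, ADP 0.1 mM; ATP detected by luminescence after 1 h.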
Sm TGR inh: blocks Schistosoma mansoni thioredoxin glutathione reductase; Q962Y6; purified TGR, DTNB reduction, TNB absorbance 405 nm; Potency, µM (top dose mostly 114 µM), for inactives: at the top dose activity change, negative = inhibition, most hits filed as inhibitors; actives 3% (n = 360,000); AID 485364; note: % is set by controls: 0 for no effect and ±100 for the full control effect; nearly all actives have a fitted effect of over 60% in size
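Kinetic colorimetric format: TGR-catalysed, NADPH-driven DTNB reduction monitored via TNB absorbance. Enzyme dispensed at 20 nM; compound exposure 15 min at room temperature before reaction start.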
SARS PLP yeast: inhibitors of SARS-CoV papain-like protease in yeast. S. cerevisiae expressing SARS-CoV PLpro, growth rescue. Potency, µM (titrated, usually from 32.9 µM), inactives show at the top dose activity, positive = growth rescue, hits mostly activators. actives 0.19% (n = 330,000); calls by dose curve; note: 0% is about no effect; nearly all actives have a fitted effect of over 55% in size
An asterisk follows results filed as active; ? = inconclusive; / = not tested or not shown; [ ] = another dose, or the depositor's remark. Unless noted, calls come from the whole dose curve; as a rule, active = well fitted curve in the direction sought with a large enough effect; inconclusive = small, poorly fitted or top-dose-only effect, or another doubt; inactive = no such curve, though single readings can be large; an effect the other way counts as inactive or inconclusive. Potency is the fitted concentration of half-maximal effect.

SMILES | NS1 function inh | Tb PYK inh | RE007 growth inh | LmPK inh | Sm TGR inh | SARS PLP yeast
S=C(Nc1ccccc1)Nc1ccccc1Br | -1% | 6% | 3% | 7% | 45µM* | 1%
O=C(O)c1nccnc1C(=O)Nc1ccc(S(=O)(=O)N2CCOCC2)cc1 | -2% | 3% | -18% | 0% | 25µM* | -1%
Cc1cc(C(=O)Cn2ncc(Cl)c(Cl)c2=O)c(C)n1CC(F)(F)F | 8% | -7% | -4% | 2% | 45µM* | -43%
O=C(CSc1nnc(-c2cccnc2)n1Cc1ccco1)N1c2ccccc2Sc2ccccc21 | 4% | 1% | -11% | 0% | 25µM* | 1%
NNC(=O)[C@@H](O)[C@H](O)[C@H](O)CO | -3% | / | / | / | / | /
Oc1cc2c(cc1O)[C@H]1c3ccc(O)c(O)c3OC[C@@]1(O)C2 | / | 5.6µM* | -27% | / | 2.2µM* | -2%
O=C(c1cc2ccccc2oc1=O)N(Cc1ccco1)Cc1cccs1 | -6% | -5% | 19% | 3% | 28µM* | -5%
COc1ccc(OC)c(-n2c(-c3cc(-c4ccco4)[nH]n3)n[nH]c2=S)c1 | 5% | 3.2µM* | 8% | 5% | 11% | 1%
Cc1c(Cl)c(-c2n[nH]c(=S)n2-c2ccc(F)cc2)nn1C | -2% | 4µM* | 1% | ? | -21% | 3%
O=C(C1=C[C@@H](c2ccccc2)C[C@@H](OCc2ccc(CO)cc2)O1)N1CCOCC1 | 1% | -5% | 4% | -1% | 45µM* | -1%
COc1ccc(N2C(=O)CC(NC3CCCCNC3=O)C2=O)cc1 (stereo not drawn) | 12% | 0% | ? | 1% | 20µM* | -51%
COc1cccc(NC(=S)NCCC(c2ccccc2)c2ccccc2)c1 | 11% | -1% | 22% | -1% | 39% | 27%
COc1ccc(CCNC(=O)C(=O)NCC(c2ccco2)S(=O)(=O)c2ccccc2)cc1OC (stereo not drawn) | / | 0% | / | / | 13µM* | /
O=C(N/N=C/c1ccc([N+](=O)[O-])s1)c1ccccc1 | / | -1% | 14% | -9% | -13% | -34%
Cc1ccc(N(Cc2cccs2)C(=O)c2ccco2)cc1 | / | 3% | / | / | 0% | /
COc1ccc(Cl)c(Cn2c(NCc3ccco3)nc3c2c(=O)n(C)c(=O)n3C)c1 | 0% | -1% | 12% | 3% | 50µM* | 16%
CC(=O)Nc1ccc(S(=O)(=O)N2CCC(n3c(C)nc4cccnc43)CC2)cc1 | / | 2% | / | / | -6% | /
CCOC(=O)C(Cc1ccccc1)C(=O)Nc1ccc(N(CC)CC)cc1 (stereo not drawn) | -24% | -19% | -6% | 0% | -4% | -4%
O=C(CCS(=O)(=O)c1ccc(Br)cc1)Nc1ccccc1Cl | 5% | 1% | 5% | -2% | 4% | -2%
N#Cc1c2c(c(=S)n(-c3ccccc3)c1N)CCCC2 | -8% | 1% | 19% | 0% | 40µM* | -6%
C=C1C(=O)O[C@@H]2C[C@@H](C)[C@@H]3C4OC4C(=O)[C@@]3(C)[C@@H](O)[C@H]12 (stereo partly drawn) | 0% | -6% | -2% | 1% | 40µM* | -4%
Cc1ccc(-n2nc(C)c(NC(=O)CCl)c2C)cc1C | 7% | -1% | -2% | -2% | 22µM* | 27%
CCc1cccc(NC(=O)CSc2ncc3c(n2)-c2cc(Cl)ccc2N(C)S3(=O)=O)c1 | / | 0% | / | / | 4% | /
COC(=O)/C=C/c1ccc2c(c1)OCO2 | / | -3% | -9% | -1% | -1% | -1%
Cc1cc(-c2nc3ccccc3[nH]2)ccc1N | / | -12% | ? | 16µM* | 5% | -12%
SMILES | NS1 function inh | Tb PYK inh | RE007 growth inh | LmPK inh | Sm TGR inh | SARS PLP yeast
CCOc1cc(C(c2c(C)[nH][nH]c2=O)c2c(C)[nH][nH]c2=O)cc(Cl)c1O | 3% | -5% | 20% | -1% | 35µM* | -3%
O=C(NCc1ccc(F)cc1)C(=O)NCC(c1ccco1)S(=O)(=O)c1cccs1 (stereo not drawn) | / | -1% | / | / | 7.9µM* | /
N#Cc1ccc(CSc2nc3c(c(=O)[nH]2)CCC3)cc1 | / | 4% | / | / | 1% | /
COc1ccc(N2CCN(C(=O)c3cccn3-c3nnc(N4CCCC4)s3)CC2)cc1 | / | -14%[15.4 µM] | / | / | -23% | /
Cc1nc2ccc(S(=O)(=O)N(C)CC(=O)Nc3ccc(Br)c(C)c3)cc2s1 | / | -6% | / | / | 0% | /
Cc1c(Nc2cc(Cl)c3nonc3c2[N+](=O)[O-])c(=O)n(-c2ccccc2)n1C | / | ? | 0% | 0% | -18% | 1%
CC1(C)N=C(N)N=C(N)N1c1cccc(C(=O)Nc2ccc(S(=O)(=O)F)cc2)c1 | 0% | / | / | / | / | /
Cn1c(=O)c2c(-c3ccccc3)n(Cc3ccccn3)cc2n(C)c1=O | 7% | -13% | -13% | -3% | 28µM* | -5%
O=C(/C=C/c1cccc(O)c1)c1cccnc1 | / | -4% | -10% | -6% | ? | 2%
CCC(=O)N1c2nc(-c3ccco3)nn2C2(CCCCC2)[C@@H]2CCCC[C@@H]21 | / | 7% | / | / | 40µM* | /
O=C(O)c1cc(-c2cc3ccccc3o2)nn1-c1ccccc1 | / | -3% | -5% | 9% | -9% | -2%
CNC(=O)CSc1nc2nn(-c3ccccc3)c(=O)c-2c2n1CCCCC2 | 0% | 10% | -7% | 3% | 9% | 5%
C/C(=N/Nc1nc(-c2ccccc2)cc(-c2ccccc2)n1)c1ccc(N)cc1 | 7.9µM* | / | / | -7% | -11% | -50%
O=C(O)c1ccc(Nc2cc(Cl)c3nonc3c2[N+](=O)[O-])cc1 | / | -5% | 0% | 2% | 0.32µM* | 17%
Cc1ccc(S(=O)(=O)N2CCCC2C(=O)OCc2ccco2)cc1 (stereo not drawn) | -25% | -13% | -12% | -3% | 4.5µM* | 7%
COc1cccc(NC(=O)/C=C/c2ccco2)c1 | / | -16% | ? | 16µM* | 10µM* | -4%
CCOc1ccc(-c2ccc(NS(=O)(=O)c3cc(C)c(C)cc3C)cc2)nn1 | / | 0% | / | / | 6% | /
O=C1NCCN(Cc2c(F)cccc2Cl)C1CC(=O)N1CCCO1 (stereo not drawn) | 1% | -5% | 1% | 2% | 28µM* | 0%
COc1ccc(C2C=C(c3ccccc3)Nc3nc(CCCO)nn32)cc1 (stereo not drawn) | -11% | -9% | -18% | 4% | 25µM* | 2%
CN1CCc2nc(N)nc(-c3nc(N)nc4c3CN(C)CC4)c2C1 | 0% | / | / | / | / | /
Cc1ccc2cc(CN(C(=O)c3ccco3)c3ccccc3C)c(=O)[nH]c2c1 | 7% | -12% | 17% | 3% | -30% | -2%
CCOc1ccc(NC(=O)C2CCCN(S(=O)(=O)c3cccc4nonc34)C2)cc1 (stereo not drawn) | / | -4% | / | / | -11% | /
Cc1ccc(/C=C/C(=O)OCC(=O)NCCc2ccc(S(N)(=O)=O)cc2)o1 | / | -22% | 3% | / | / | 10%
Cc1ccc(NC(=S)N(C)N)cc1Cl | 3% | -11% | -5% | -2% | / | -1%

Source: PubChem BioAssay
